Measurements published in article PMC7862700, “An all-to-all approach to the identification of sequence-specific readers for epigenetic DNA modifications on cytosine”.

How the values were obtained:
Experiment in all cases: DAPPL (digital affinity profiling via proximity ligation, sequencing); 10 mM Tris-HCl pH 7.5, 50 mM NaCl, 1 mM DTT, 4% glycerol, room temperature, 30 min; GST-TFs on glutathione beads, 16-mer random dsDNA library, 0.1% formaldehyde crosslink after washing; high values mean tight binding
Settings in all cases: protein: recombinant; tags: N-terminal GST; dsDNA, one strand shown
FLI1 = molecular target: T1, FLI1 (Homo sapiens, UniProt Q01543 1-452)
T1 sequence: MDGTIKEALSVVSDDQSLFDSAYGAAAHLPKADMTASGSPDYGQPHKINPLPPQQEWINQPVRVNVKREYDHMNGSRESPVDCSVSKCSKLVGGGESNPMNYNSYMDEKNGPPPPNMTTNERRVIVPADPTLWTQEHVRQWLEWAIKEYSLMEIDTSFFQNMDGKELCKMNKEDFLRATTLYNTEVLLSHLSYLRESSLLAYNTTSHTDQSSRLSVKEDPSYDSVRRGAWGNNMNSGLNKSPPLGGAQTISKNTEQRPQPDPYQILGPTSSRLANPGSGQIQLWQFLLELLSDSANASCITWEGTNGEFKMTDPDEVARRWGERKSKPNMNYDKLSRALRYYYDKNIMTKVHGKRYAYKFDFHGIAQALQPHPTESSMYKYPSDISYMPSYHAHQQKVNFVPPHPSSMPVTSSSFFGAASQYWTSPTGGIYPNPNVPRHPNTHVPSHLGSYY
Procedure, shortened: (§1)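 GST fusions of human transcription factors were expressed in yeast and captured with glutathione beads. Once given DNA barcodes and pooled alongside a tag-only sample, they were incubated for 30 min at room temperature with 200 nmole of a random double-stranded 16-mer DNA library in Tris/NaCl/DTT/glycerol buffer, then washed, crosslinked (0.1% formaldehyde), proximity-ligated, PCR-amplified and sequenced on an Illumina NextSeq500. The binding signal of each hexamer is its read frequency for a factor divided by its frequency for the tag-only sample.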

ELK1 = molecular target: T2, ELK1 (Homo sapiens, UniProt P19419 1-428)
T2 sequence: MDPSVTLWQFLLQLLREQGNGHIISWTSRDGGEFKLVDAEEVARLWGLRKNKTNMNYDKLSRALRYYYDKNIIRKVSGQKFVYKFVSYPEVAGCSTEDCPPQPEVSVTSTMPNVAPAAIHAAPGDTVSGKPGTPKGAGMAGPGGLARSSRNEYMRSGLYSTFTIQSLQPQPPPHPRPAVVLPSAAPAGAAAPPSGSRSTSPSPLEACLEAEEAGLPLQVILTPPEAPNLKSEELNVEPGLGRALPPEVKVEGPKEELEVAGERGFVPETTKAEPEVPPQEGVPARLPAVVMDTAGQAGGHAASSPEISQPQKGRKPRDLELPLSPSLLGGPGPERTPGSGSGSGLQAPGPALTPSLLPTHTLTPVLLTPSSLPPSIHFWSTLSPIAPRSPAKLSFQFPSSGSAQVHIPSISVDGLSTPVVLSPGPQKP
Procedure, shortened: as §1

GABPA = molecular target: T3, GABPA (Homo sapiens, UniProt Q06546 1-454)
T3 sequence: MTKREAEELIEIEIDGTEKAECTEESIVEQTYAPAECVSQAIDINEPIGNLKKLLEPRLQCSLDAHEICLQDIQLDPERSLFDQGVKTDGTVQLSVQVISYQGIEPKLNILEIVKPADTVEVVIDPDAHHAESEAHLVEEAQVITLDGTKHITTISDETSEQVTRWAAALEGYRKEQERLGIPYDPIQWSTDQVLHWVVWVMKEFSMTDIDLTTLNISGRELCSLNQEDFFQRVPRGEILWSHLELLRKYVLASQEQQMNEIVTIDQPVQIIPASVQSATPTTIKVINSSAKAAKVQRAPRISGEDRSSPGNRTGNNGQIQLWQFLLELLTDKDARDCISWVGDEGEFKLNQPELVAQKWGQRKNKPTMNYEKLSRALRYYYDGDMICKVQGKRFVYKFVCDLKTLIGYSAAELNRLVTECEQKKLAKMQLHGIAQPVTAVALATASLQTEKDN
Procedure, shortened: as §1

ERG = molecular target: T4, ERG (Homo sapiens, UniProt P11308 1-479)
T4 sequence: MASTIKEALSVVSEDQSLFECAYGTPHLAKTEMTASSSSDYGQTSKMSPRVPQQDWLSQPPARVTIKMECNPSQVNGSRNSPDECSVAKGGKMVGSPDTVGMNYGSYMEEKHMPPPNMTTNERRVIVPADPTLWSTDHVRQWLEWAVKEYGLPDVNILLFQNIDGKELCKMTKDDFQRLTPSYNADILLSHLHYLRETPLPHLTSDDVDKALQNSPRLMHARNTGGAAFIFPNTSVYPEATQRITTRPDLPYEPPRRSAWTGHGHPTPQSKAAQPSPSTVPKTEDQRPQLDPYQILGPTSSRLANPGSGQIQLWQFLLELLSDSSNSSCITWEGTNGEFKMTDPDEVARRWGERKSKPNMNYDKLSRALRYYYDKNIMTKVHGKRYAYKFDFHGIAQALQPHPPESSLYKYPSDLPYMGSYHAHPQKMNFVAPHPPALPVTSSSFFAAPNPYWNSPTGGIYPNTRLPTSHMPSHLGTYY
Procedure, shortened: as §1

ELF1 = ELF1 (Homo sapiens, UniProt P32519 1-619)
Chain of ELF1 (P32519 whole entry): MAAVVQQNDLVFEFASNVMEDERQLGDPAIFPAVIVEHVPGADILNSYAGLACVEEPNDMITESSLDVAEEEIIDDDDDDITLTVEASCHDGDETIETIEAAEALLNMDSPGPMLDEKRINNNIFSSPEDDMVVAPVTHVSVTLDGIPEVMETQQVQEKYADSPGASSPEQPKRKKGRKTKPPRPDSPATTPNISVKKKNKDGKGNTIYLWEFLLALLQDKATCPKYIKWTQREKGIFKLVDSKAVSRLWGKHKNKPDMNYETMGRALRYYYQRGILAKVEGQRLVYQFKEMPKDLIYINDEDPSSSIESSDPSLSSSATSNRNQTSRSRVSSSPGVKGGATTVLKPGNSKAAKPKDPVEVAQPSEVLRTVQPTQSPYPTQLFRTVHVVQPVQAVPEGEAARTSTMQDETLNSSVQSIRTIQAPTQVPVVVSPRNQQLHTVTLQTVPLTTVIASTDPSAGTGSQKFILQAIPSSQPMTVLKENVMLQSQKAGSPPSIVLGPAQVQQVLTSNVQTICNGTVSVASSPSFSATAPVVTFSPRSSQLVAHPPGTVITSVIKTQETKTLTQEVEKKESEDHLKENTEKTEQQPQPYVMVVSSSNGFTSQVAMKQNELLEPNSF
Procedure, shortened: as §1

EHF = molecular target: T5, EHF (Homo sapiens, UniProt Q9NZC4 1-300)
T5 sequence: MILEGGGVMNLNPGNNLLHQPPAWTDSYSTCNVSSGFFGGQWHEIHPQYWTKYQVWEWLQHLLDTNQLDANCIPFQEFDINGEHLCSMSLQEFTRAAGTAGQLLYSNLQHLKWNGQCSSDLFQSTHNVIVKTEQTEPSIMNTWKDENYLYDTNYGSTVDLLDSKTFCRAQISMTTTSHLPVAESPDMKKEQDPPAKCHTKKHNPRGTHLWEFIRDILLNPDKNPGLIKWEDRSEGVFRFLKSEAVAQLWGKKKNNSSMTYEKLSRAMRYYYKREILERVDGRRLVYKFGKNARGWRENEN
Procedure, shortened: as §1

SPI1 = SPI1 (Homo sapiens, UniProt P17947 1-270)
Procedure, shortened: as §1

SPIB = SPIB (Homo sapiens, UniProt Q01892 1-262)
Chain of SPIB (Q01892 whole entry): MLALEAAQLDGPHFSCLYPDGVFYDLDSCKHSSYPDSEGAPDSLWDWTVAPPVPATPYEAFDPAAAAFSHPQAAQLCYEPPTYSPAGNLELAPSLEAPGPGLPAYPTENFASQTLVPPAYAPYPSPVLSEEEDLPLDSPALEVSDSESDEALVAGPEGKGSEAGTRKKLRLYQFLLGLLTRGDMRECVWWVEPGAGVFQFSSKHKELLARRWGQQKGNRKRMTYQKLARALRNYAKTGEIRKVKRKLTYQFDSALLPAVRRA
Procedure, shortened: as §1

ELK3 = molecular target: T6, ELK3 (Homo sapiens, UniProt P41970 1-407)
T6 sequence: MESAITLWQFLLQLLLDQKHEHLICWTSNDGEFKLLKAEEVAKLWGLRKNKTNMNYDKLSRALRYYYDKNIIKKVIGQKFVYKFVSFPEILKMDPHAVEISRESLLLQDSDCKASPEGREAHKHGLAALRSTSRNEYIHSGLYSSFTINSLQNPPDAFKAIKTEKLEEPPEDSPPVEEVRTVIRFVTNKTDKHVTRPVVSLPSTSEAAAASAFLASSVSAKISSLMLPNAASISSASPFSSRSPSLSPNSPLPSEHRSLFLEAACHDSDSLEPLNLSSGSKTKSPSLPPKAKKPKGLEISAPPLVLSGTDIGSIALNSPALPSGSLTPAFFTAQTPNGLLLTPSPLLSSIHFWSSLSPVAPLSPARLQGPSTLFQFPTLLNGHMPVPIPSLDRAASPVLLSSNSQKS
Procedure, shortened: as §1

Sequence | binding signal (FLI1) | binding signal (ELK1) | binding signal (GABPA) | binding signal (ERG) | binding signal (ELF1) | binding signal (EHF) | binding signal (SPI1) | binding signal (SPIB) | binding signal (ELK3)
CTCGTC | 1.49 fold enrichment (6-mer frequency, TF over GST control) | 1.27 fold enrichment (6-mer frequency, TF over GST control) | 1.51 fold enrichment (6-mer frequency, TF over GST control) | 1.37 fold enrichment (6-mer frequency, TF over GST control) | 1.36 fold enrichment (6-mer frequency, TF over GST control) | 1.36 fold enrichment (6-mer frequency, TF over GST control) | 1.34 fold enrichment (6-mer frequency, TF over GST control) | 1.39 fold enrichment (6-mer frequency, TF over GST control) | 1.46 fold enrichment (6-mer frequency, TF over GST control)
ATGTTA | 1.24 fold enrichment (6-mer frequency, TF over GST control) | 1.25 fold enrichment (6-mer frequency, TF over GST control) | 1.26 fold enrichment (6-mer frequency, TF over GST control) | 1.22 fold enrichment (6-mer frequency, TF over GST control) | 1.22 fold enrichment (6-mer frequency, TF over GST control) | 1.23 fold enrichment (6-mer frequency, TF over GST control) | 1.13 fold enrichment (6-mer frequency, TF over GST control) | 1.17 fold enrichment (6-mer frequency, TF over GST control) | 1.15 fold enrichment (6-mer frequency, TF over GST control)
TTATGT | 1.3 fold enrichment (6-mer frequency, TF over GST control) | 1.3 fold enrichment (6-mer frequency, TF over GST control) | 1.27 fold enrichment (6-mer frequency, TF over GST control) | 1.31 fold enrichment (6-mer frequency, TF over GST control) | 1.24 fold enrichment (6-mer frequency, TF over GST control) | 1.28 fold enrichment (6-mer frequency, TF over GST control) | 1.31 fold enrichment (6-mer frequency, TF over GST control) | 1.32 fold enrichment (6-mer frequency, TF over GST control) | 1.22 fold enrichment (6-mer frequency, TF over GST control)
CTGAAT | 1.23 fold enrichment (6-mer frequency, TF over GST control) | 1.37 fold enrichment (6-mer frequency, TF over GST control) | 1.36 fold enrichment (6-mer frequency, TF over GST control) | 1.36 fold enrichment (6-mer frequency, TF over GST control) | 1.31 fold enrichment (6-mer frequency, TF over GST control) | 1.31 fold enrichment (6-mer frequency, TF over GST control) | 1.36 fold enrichment (6-mer frequency, TF over GST control) | 1.26 fold enrichment (6-mer frequency, TF over GST control) | 1.23 fold enrichment (6-mer frequency, TF over GST control)
TTAATT | 1.38 fold enrichment (6-mer frequency, TF over GST control) | 1.34 fold enrichment (6-mer frequency, TF over GST control) | 1.42 fold enrichment (6-mer frequency, TF over GST control) | 1.32 fold enrichment (6-mer frequency, TF over GST control) | 1.37 fold enrichment (6-mer frequency, TF over GST control) | 1.39 fold enrichment (6-mer frequency, TF over GST control) | 1.38 fold enrichment (6-mer frequency, TF over GST control) | 1.36 fold enrichment (6-mer frequency, TF over GST control) | 1.54 fold enrichment (6-mer frequency, TF over GST control)
CCATTT | 1.25 fold enrichment (6-mer frequency, TF over GST control) | 1.29 fold enrichment (6-mer frequency, TF over GST control) | 1.42 fold enrichment (6-mer frequency, TF over GST control) | 1.4 fold enrichment (6-mer frequency, TF over GST control) | 1.27 fold enrichment (6-mer frequency, TF over GST control) | 1.31 fold enrichment (6-mer frequency, TF over GST control) | 1.45 fold enrichment (6-mer frequency, TF over GST control) | 1.37 fold enrichment (6-mer frequency, TF over GST control) | 1.33 fold enrichment (6-mer frequency, TF over GST control)
ATCGAC | 1.13 fold enrichment (6-mer frequency, TF over GST control) | 1.11 fold enrichment (6-mer frequency, TF over GST control) | 1.17 fold enrichment (6-mer frequency, TF over GST control) | 1.1 fold enrichment (6-mer frequency, TF over GST control) | 1.24 fold enrichment (6-mer frequency, TF over GST control) | 1.12 fold enrichment (6-mer frequency, TF over GST control) | 1.15 fold enrichment (6-mer frequency, TF over GST control) | 1.11 fold enrichment (6-mer frequency, TF over GST control) | 1.27 fold enrichment (6-mer frequency, TF over GST control)
